Our source for the growth inhibition values is PubChem BioAssay (NCI).

Compounds without any hit were thinned out: in the full panel of roughly 79,000, 15% have a hit. A number with no mark means an inactive call. The source made the active and inactive calls. Cut-off read from the data, not from the text of the source: active = growth inhibition above about 70%; inactive = the rest.

The experiment is described as follows: NCI Yeast Anticancer Drug Screen. Data for the rad50 strain (AID 155).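 Note: 0% = growth of vehicle-only cultures of the same strain.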 Particulars: S. cerevisiae rad50 strain growth inhibition; at 50.0 µM; hits give high values. A digest of the protocol:
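DNA repair mutant yeast, compound exposure, growth read-out; inhibition is taken relative to vehicle.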
Take `CC(=O)OCCOCCCl`: the growth inhibition is -12.8%.

Take `Cc1ccc(Sc2ccc3ccccc3c2)nc1`: the growth inhibition was 6.75%.

As for `CC(C)=C1C2CCC1[C@H](COS(C)(=O)=O)[C@@H]2COS(C)(=O)=O`, the growth inhibition is -6.7%.

Consider `N[C@@H]1CCCC[C@H]1O`, for which the growth inhibition was -0.35%.

Consider `CCC1=CCN2CCC34c5cc(C6(C(=O)OC)CC7CC(CC)CN(CCc8c6[nH]c6ccccc86)C7)c(OC)cc5N(C)C3C(O)(C(=O)OC)C(OC(C)=O)C1C24` (stereo not given), for which the growth inhibition is 0.2%.

On to `COC(=O)C1(CC(=O)c2ccc(F)cc2)NC(=S)NC(=O)C1C#N` (stereo not given), for which the growth inhibition was 14.6%.

Consider `Cn1c(=O)c2c(nc(Br)n2CC(=O)c2ccc([N+](=O)[O-])cc2)n(C)c1=O`, for which the growth inhibition is 24.8%.

Regarding `CC(=O)NC(C)c1ccc2ccccc2c1` (stereo not given), the growth inhibition is -5.4%.

`O=C(NNC(=O)c1cccc(F)c1)c1cccc(F)c1`: the growth inhibition is -20.6%.

Consider `CCOC(=O)C1=C(O)c2c(OC)ccc(OC)c2C(=O)C1=O`, for which the growth inhibition is -23.6%.

Consider `NC(CSCC(=O)O)C(=O)O` (stereo not given), for which the growth inhibition was -19.8%.

`Clc1c(Cl)c(Cl)c(CSCc2c(Cl)c(Cl)c(Cl)c(Cl)c2Cl)c(Cl)c1Cl`: the growth inhibition was -16.2%.

For the compound `CCCCCCCNc1ccc(C(=O)OCC)cc1`, the growth inhibition was -1.5%.

In the case of `Oc1c(Cl)cc(N=Cc2ccc(N(CCCCl)CCCCl)cc2)cc1Cl`, the growth inhibition is 92.6% (active).

For `COc1ccc2c3ccc4c(c3n(C)c2c1)C(=O)c1ccccc1C4=O`, the growth inhibition is -38.3%.

On to `Cc1ccsc1/C=N/Nc1ncccn1`, for which the growth inhibition was 16.1%.

For the compound `O=C1Nc2ccccc2C1=O`, the growth inhibition is -0.85%.

Regarding `CC(C)C(CN)(C(C)C)C(C)C`, the growth inhibition is 2.35%.

Consider `O=C(NCCCN1CCN(CCCNC(=O)Nc2ccc(Br)cc2)CC1)Nc1ccc(Br)cc1`, for which the growth inhibition is 27.7%.

Regarding `Cc1ccccc1C1=CCCCCC1`, the growth inhibition is -5.15%.

With `O[C@]12c3ccccc3C1CCCCC2N1CCOCC1` (stereo not given in full), the growth inhibition is -15.8%.

Regarding `Cc1ccnc(SCC(=O)O)n1`, the growth inhibition is -4.35%.

Take `COc1cc(C2=N/C(=C\C=C\c3ccccc3)C(=O)O2)cc(OC)c1OC`: the growth inhibition is 16.8%.

Take `CC(C)(C)CC(C)(O)COC(=S)S` (stereo not given): the growth inhibition was -10.5%.

With `Cc1ccc(S(=O)(=O)Nc2ccc(C(=O)NC(CCC(=O)O)C(=O)O)cc2)cc1` (stereo not given), the growth inhibition was 3.3%.

With `Nc1n[n+](-c2ccc(Cl)cc2)no1`, the growth inhibition is 67%.

On to `O=C(C[n+]1ccccc1-c1ccccn1)c1ccc(-c2ccccc2)cc1`, for which the growth inhibition is 7.9%.

Turning to `C[N+]([O-])=C(c1ccccc1)c1ccccc1`, the growth inhibition was -15.7%.

Take `CCOc1ccc(C(=O)OC)cc1`: the growth inhibition is 31.1%.

Consider `O=C(O)c1c(Br)c(Br)c(Br)c(Br)c1C(=O)Nc1ccccc1F`, for which the growth inhibition is 7%.

As to `O=C(OCCCl)C1CC2C=CC1C2` (stereo not given), the growth inhibition is -4.5%.

With `CCc1cccc(CC)c1NC(=O)c1ccc(C)cc1`, the growth inhibition is -6.25%.

Consider `Nc1nn(CC(O)CO)c(=O)s1` (stereo not given), for which the growth inhibition was 4.85%.

Take `Nc1nc2ccccc2[nH]1`: the growth inhibition was 2.2%.

On to `COc1ccc(N=Nc2c(C)c(C#N)c(=S)n(C3OC(COC(C)=O)C(OC(C)=O)C(OC(C)=O)C3OC(C)=O)c2-c2ccccc2)cc1` (stereo not given), for which the growth inhibition was -8.55%.

On to `[N-]=[N+]=NCC1OCOC1C1OCOC1CN=[N+]=[N-]` (stereo not given), for which the growth inhibition is -6.85%.

Take `COC1OC(COC(c2ccccc2)(c2ccccc2)c2ccccc2)C(OS(=O)(=O)c2ccc(C)cc2)C(OC(=O)c2ccccc2)C1OC(=O)c1ccccc1` (stereo not given): the growth inhibition is 0.1%.

As to `Cc1ccc(C)c2c1C(=O)c1ccccc1C2(O)C#Cc1ccccc1` (stereo not given), the growth inhibition was 27.6%.

For `CN(c1ccccc1)c1nc(Cl)c(Cl)c(Cl)n1`, the growth inhibition is -0.2%.

As for `O=C(NC1CCCCC1)OC/C=C\c1ccccc1`, the growth inhibition was 7.2%.
